High-throughput results: PubChem, National Center for Advancing Translational Sciences (NCATS)
ALDH1A1 inh: qHTS Assay for Inhibitors of Aldehyde Dehydrogenase 1 (ALDH1A1); Aldehyde dehydrogenase 1A1 (Homo sapiens), P00352; Purified ALDH1A1, NADH fluorescence, propionaldehyde substrate; Potency, µM (top dose mostly 75.3 µM), for the others: top-dose activity, negative = inhibition, hits mostly inhibitors; hit rate 7.3% among 220,000; AID 1030, 2008; active means well fitted inhibition curve with a large enough effect, not every such curve was filed as active; inconclusive means small, poorly fitted or top-dose-only effect, or another doubt; inactive means no such curve, though single readings can be large or run the other way;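 further: plate controls were no enzyme wells and a reference inhibitor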
Target sequence (P00352 whole entry, looked up): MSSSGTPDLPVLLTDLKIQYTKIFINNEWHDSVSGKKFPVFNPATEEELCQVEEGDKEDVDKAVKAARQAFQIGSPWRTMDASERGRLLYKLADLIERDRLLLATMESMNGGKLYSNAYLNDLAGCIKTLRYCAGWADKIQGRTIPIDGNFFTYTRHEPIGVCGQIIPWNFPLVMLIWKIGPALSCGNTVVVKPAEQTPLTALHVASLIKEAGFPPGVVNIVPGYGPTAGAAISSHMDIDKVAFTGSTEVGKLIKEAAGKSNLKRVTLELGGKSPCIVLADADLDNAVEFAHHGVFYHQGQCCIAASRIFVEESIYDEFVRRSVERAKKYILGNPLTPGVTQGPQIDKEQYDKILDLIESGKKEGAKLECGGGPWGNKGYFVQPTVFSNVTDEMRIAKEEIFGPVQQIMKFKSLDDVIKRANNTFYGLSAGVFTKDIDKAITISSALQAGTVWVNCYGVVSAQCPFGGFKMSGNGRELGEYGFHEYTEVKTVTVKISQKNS
PLK1 PBD block: qHTS for Inhibitors of PLK1-PDB (polo-like kinase 1 - polo-box domain): Primary Screen | Serine/threonine-protein kinase PLK1 (Homo sapiens), P53350 | Plk1 PBD binding of FITC phosphopeptide, fluorescence polarization | Potency, µM, without a hit: max response, negative = inhibition, usual class: inhibitors | hit rate 2.8% among 360,000 | AID 720504, 2013; further: series mostly up to about 57 µM; nearly all actives have a fitted effect of over 65% in size
RORg inh: qHTS for inhibitors of ROR gamma transcriptional activity | Nuclear receptor ROR-gamma (Mus musculus), P51450 | Drosophila S2 Gal4-RORgamma UAS-luciferase reporter, 20 h | Potency, µM (doses to about 53.6 µM), without a hit: at the highest dose activity change, negative = inhibition, actives largely listed as inhibitors | hit rate 5.4% among 310,000 | AID 2551, 2010; further: nearly all actives have a fitted effect of over 60% in size
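Luciferase reporter read in Schneider cells carrying Gal4-RORγ (mouse) and UAS-Photinus luciferase; cells given compound 1 h before 700 uM copper sulfate induction, then incubated 20 h at ambient temperature.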
VP16 counter: VP16 counterscreen qHTS for inhibitors of ROR gamma transcriptional activity | Drosophila S2 Gal4-VP16 UAS-luciferase, luminescence, 20 h | Potency, µM (doses to about 53.6 µM), inactives show at the top dose activity, negative = inhibition, usual class: inhibitors | hit rate 3.5% among 310,000 | AID 2546, 2010;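 further: Gal4-VP16 expression switched on by copper sulfate through the metallothionein promoter; nearly all actives have a fitted effect of over 50% in size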
Sfp PPTase inh: qHTS Assay for Inhibitors of Bacillus subtilis Sfp phosphopantetheinyl transferase (PPTase) | hit rate 3.5% among 310,000 | Biochemical Sfp PPTase activity, qHTS | 4'-phosphopantetheinyl transferase ffp (Bacillus subtilis), Q9F4F7 | AID 1490, 2009 | Potency, µM, for the others: largest response in the series, negative = inhibition, actives largely listed as inhibitors;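 further: the enzyme is Sfp with the accession as filed and its product quenches rhodamine fluorescence; 0% = enzyme reaction without inhibitor and -100% = no enzyme wells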
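Compounds were incubated with enzyme (final 15 nM) for 15 min at room temperature before substrate addition started the reaction. Fluorescence at 525 nm excitation, 598 nm emission was recorded immediately and after 30 minutes.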
* hit, by the source's call; ? = inconclusive; nt = no result given; [ ] = remark or other dose. In the library only some 12% were active in any assay of this set; here they are far more common. Unless noted, the call rests on the fitted dose curve; in most records, active means well fitted curve in the direction sought with a large enough effect; inconclusive means small, poorly fitted or top-dose-only effect, or another doubt; inactive means no such curve, though single readings can be large; an effect the other way counts as inactive or inconclusive. Unless noted, on the % scale 0 is the no-effect control and ±100 the full control effect; potency means the concentration at half of the fitted maximal effect.

SMILES | ALDH1A1 inh | PLK1 PBD block | RORg inh | VP16 counter | Sfp PPTase inh
Cc1ccc(C(=O)Nc2nccs2)cc1S(=O)(=O)N1CCCCC1 | -2.9% | -4.3% | 14.1µM* | ? | 8.3%
Cc1ccc([C@H]2C[C@H](n3cc(C4CC4)nn3)[C@@H](O)CN2C(=O)C2CCCCC2)cc1 | nt | -0.6% | nt | nt | nt
Cc1ccc(Cl)cc1N1C(=O)CC(Sc2ncccn2)C1=O (stereo unspecified) | nt | -24.0% | 20µM* | ? | -6.4%
Cc1nc2c(N)nn(C)c2nc1C | nt | -3.9% | nt | nt | nt
Clc1ccc(N2CCN(Cc3ccco3)CC2)cc1 | nt | -14.3% | 7.4% | 18.5% | -9.6%
COc1ccc(CC(=O)NNC(=S)Nc2ccccc2)cc1Br | ? | -10.7% | 12.6µM* | ? | 7.7%
COc1cccc(/C=N/NC(=O)CCn2nnc3ccccc32)c1 | -0.2% | 7.52µM* | ? | -2.9% | 11.5%
COc1ccc(/C=N/NC(=O)CCSc2nc3ccccc3s2)cc1 | -7.8% | 29.9µM* | 153.9% | -7.7% | 4.6%
CCC1CSC(Nc2ccc(C(=O)/C=C/c3cccc(C)c3)cc2)=N1 (stereo unspecified) | -5.6% | -7.9% | -5.6%[10 µM] | ? | -1.2%
O=C(/C=C/c1ccccc1O)c1ccco1 | nt | -17.4% | 7.94µM* | 11.2µM* | 1.8%
S=C1NCN(Cc2ccccc2)CN1C1CCCCC1 | 2.7% | -3.6% | 0.794µM* | 3.98µM* | 16.7%
Cc1cc(C)cc(NC(=O)COC(=O)CN=C2NS(=O)(=O)c3ccccc32)c1 | 0.8% | -0.7% | 6.2% | -7.2% | 1.9%
C[C@@H]1/C=C\CC(=O)OC[C@H](C)C(=O)N[C@@H](Cc2ccccc2)C(=O)OC1 | 6.6%[13.5 µM] | nt | 7.4%[10 µM] | -9.6%[10 µM] | 7.9%
CCn1cc(C2=NC(CC(C)C)CO2)c2ccccc21 (stereo unspecified) | nt | 0.9% | 3.98µM* | ? | -1.5%
c1ccc(N2CCN(c3nc4ccccc4n4cnnc34)CC2)cc1 | -10.7% | 1.5% | 17.4% | 2.2% | 1.5%
CC(=O)Nc1ccc(S(=O)(=O)NCc2ccccn2)cc1 | 7.3% | -15.6% | 3.7% | -22.0% | -3.9%
Cc1c(Cl)cccc1N=Cc1ccc([N+](=O)[O-])s1 | ? | -5.0% | ? | 20µM* | -0.2%
O=C(NCc1ccc2c(c1)OCO2)C1CC(=O)N(c2ccc(Cl)cc2)C1 (stereo unspecified) | nt | -5.3% | 10.5% | -1.9% | 22.5%
CCCn1c(CC)nc([N+](=O)[O-])c1S(=O)(=O)c1ccccc1 | -13.4% | ? | 7.94µM* | 17.8µM* | 8.1%
O=c1c(-c2cccc(F)c2)nc2cncnc2n1-c1ccccc1 | 5.5% | nt | 2.2% | -2.9% | 24.0%
Cc1cnc(SCCc2ccncc2)nc1C | ? | nt | 12.6µM* | ? | 11.2µM*
O=C(Cc1ccc(S(=O)(=O)N2CCCC2)s1)Nc1nc2c(s1)CCCC2 | 10µM* | -5.0% | -24.3% | ? | ?
CC1CCC2C(=O)N3C(CCC(C)[C@@H]3c3cccc(N4CCOCC4)c3)C(=O)N2C1c1cccc(N2CCOCC2)c1 (stereo partly specified) | 5.9%[13.5 µM] | nt | -2.1%[10 µM] | 4.0%[10 µM] | 12.0%
Cc1ccc(/C=N/N=C2/NC(=O)C(CC(=O)Nc3ccccc3)S2)o1 (stereo unspecified) | -3.6% | ? | 11.2µM* | -4.9%[10 µM] | -17.6%
FC(F)(F)c1ccccc1NC(=S)N1CCN(c2ncccn2)CC1 | 1.4% | -2.5% | 12.6µM* | -10.3% | -1.8%
SMILES | ALDH1A1 inh | PLK1 PBD block | RORg inh | VP16 counter | Sfp PPTase inh
CNC(=O)c1ccc2cc(OC)c(OC)cc2c1 | nt | -9.3% | nt | nt | nt
Cc1ccc(NC(=O)CCC(=O)OCC(=O)c2ccc(-c3ccccc3)cc2)cc1 | ? | 0.2% | ? | ? | 2.9%
CCC1OC(=O)C[C@H](O)C(C)[C@@H](O[C@@H]2OC(C)C(O)C(N(C)C)C2O)C(CCN2CC(C)CC(C)C2)CC(C)C(=O)/C=C/C(C)=C\[C@@H]1COC1OC(C)C(O)C(OC)C1OC (stereo partly specified) | 7.0% | nt | -1.9% | -11.6% | 15.3%
O=C1CCCC2=C1C(c1ccc(Br)cc1)c1c([nH]c(=S)[nH]c1=O)N2 (stereo unspecified) | ? | 26.7µM* | -4.7% | -1.3% | -94.3%
Nc1ccc(S(=O)(=O)NCc2nccs2)cc1 | -14.4%[13.5 µM] | nt | nt | nt | nt
CC(=O)c1cccc(NC(=S)NC(=O)c2ccccc2)c1 | ? | -1.7% | 8.91µM* | ? | ?
CCS(=O)(=O)Nc1ccc(-c2nnc(SCC(=O)c3cccc(OC)c3)o2)cc1 | 3.16µM* | -9.4% | 24.1% | -1.1% | -11.1%
COC(=O)Nc1ccc(Cl)c(Cl)c1 | nt | nt | 6.0% | 0.5% | 11.2%
CC1(Oc2ccccc2-c2ccno2)CCN(Cc2csc3ccccc23)C1 (stereo unspecified) | nt | 6.1% | nt | nt | nt
